Compounds with a hit are over-represented: about 2.5% of the library has one in this group of screens.
Cruzain inh noDet – blocks cruzain activity in detergent-free assay; purified cruzain, Z-FR-AMC fluorescence, no detergent; Potency, µM, usual class: inhibitors; 2.3% of 200,000 active; also: nearly all actives have a fitted effect of over 40% in size
Target sequence (P25779 123-467 limits assumed): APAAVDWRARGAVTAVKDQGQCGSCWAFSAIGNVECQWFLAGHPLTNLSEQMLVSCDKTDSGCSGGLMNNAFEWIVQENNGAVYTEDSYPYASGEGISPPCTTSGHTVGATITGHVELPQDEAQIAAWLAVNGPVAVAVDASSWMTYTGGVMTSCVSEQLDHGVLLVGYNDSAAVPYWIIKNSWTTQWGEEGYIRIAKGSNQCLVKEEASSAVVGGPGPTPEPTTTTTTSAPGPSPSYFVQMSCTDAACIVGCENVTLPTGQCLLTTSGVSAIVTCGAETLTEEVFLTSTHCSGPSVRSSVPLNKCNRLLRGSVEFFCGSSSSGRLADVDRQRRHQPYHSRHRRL
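Detergent-free condition (0.00005% Triton X-100) in acetate buffer pH 5.5 with DTT. 1.5 nM enzyme and compound were pre-mixed 15 min, then 2 uM Z-FR-AMC substrate added; reaction progress from fluorescence change between first and third reads (60 s).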
Cruzain Triton – blocks cruzain activity in presence of Triton detergent; P25779; purified cruzain, Z-FR-AMC fluorescence, 0.01% Triton; Potency, µM, hits mostly inhibitors; 0.43% of 200,000 active; AID 1478; also: nearly all actives have a fitted effect of over 40% in size
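Cruzain (1.5 nM) preincubated 15 min at RT with compound in 100 mM sodium acetate pH 5.5, 5 mM DTT, 0.01% Triton X-100. Reaction started with 2 uM Z-FR-AMC; AMC fluorescence (ex 360/em 450 nm) change over 60 s gave rate.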
Numbers stand for hits; n = inactive; u = inconclusive. Calls follow the shape of the dose curve; as a rule, active = well fitted curve in the direction sought with a large enough effect; inconclusive = small, poorly fitted or top-dose-only effect, or another doubt; inactive = no such curve, though single readings can be large; an effect the other way counts as inactive or inconclusive.

SMILES	Cruzain inh noDet	Cruzain Triton
Cc1ccc(Cc2cnc(N3C(=N)SC(c4ccccc4)C3=O)s2)cc1 (configuration not stated)	u	n
Cc1ccc(Cl)cc1N1CCN(C(=O)CCS(=O)(=O)c2cc(Br)cc3c2N(C(=O)C2CC2)CC3)CC1	n	n
CCOc1ccc(C(=O)Nc2ccc(NC(=O)c3cccs3)cc2)cc1[N+](=O)[O-]	7.94µM	n
CC(=O)c1c(C)[nH]c(C(=O)Nc2nc(-c3ccc(-c4ccccc4)cc3)cs2)c1C	10µM	n
CCCN1CCCc2cc(CN(CCCN3CCOCC3)C(=O)Nc3ccc(Cl)c(Cl)c3)ccc21	n	n
CCCc1[nH]nc2c1C(c1cccc(OC(=O)c3ccco3)c1)C(C#N)=C(N)O2 (configuration not stated)	20µM	u
S=C(Nc1ccc2cn[nH]c2c1)Nc1ccc2cn[nH]c2c1	n	n
CCOC(=O)CNC(=O)O[C@@H]1C(=O)c2cc(OC)ccc2O[C@H]1c1ccc(OC)c(Br)c1	n	n
O=C(Cl)OCc1ccccc1	n	n
Nc1[nH]nc2c1NN(c1ccc(Cl)cc1Cl)N2	20µM	n
COc1ccccc1-n1c(SCC(=O)c2ccc(O)cc2O)nc2cc([N+](=O)[O-])ccc21	13µM	n
CC(C)c1ccccc1NC(=O)Cn1cnc2c1c(=O)n(C)c(=O)n2C	n	n
CC(/C=N/NC(=O)Cc1cccs1)=C\c1ccccc1	n	n
CN(C)[C@H]1C(=O)C(C(=O)NCN2CCCC2)=C(O)[C@]2(O)C(=O)C3=C(O)c4c(O)cccc4[C@](C)(O)[C@H]3C[C@H]12	n	n
Cc1ccc(CN(C(=O)COc2c(C)cccc2C)C2CCS(=O)(=O)C2)o1 (configuration not stated)	n	n
COc1ccccc1CNc1cc(-c2ccccc2C)ncn1	n	n
COc1cc(/C=N/Nc2nc(C)cc(C)n2)ccc1OC(=O)c1ccco1	n	n
Cc1nn(-c2ccc(F)cc2)c(-n2cccc2)c1C(=O)NCCc1ccc(Cl)cc1	n	n
Cc1ccc(OCC(=O)Nc2ccc(N3CCCC3)cc2)cc1C	2.51µM	u
Cc1ccc(C(=O)Nc2ccc(N3CCN(S(C)(=O)=O)CC3)cc2)cc1	16µM	n
Cc1cc(=O)n2[nH]c(N)c(N=Nc3ccccc3)c2n1	n	n
CCOC(=O)c1cc2c(=O)n3ccccc3nc2n(CCCOC)c1=NC(=O)c1c(-c2c(F)cccc2Cl)noc1C	n	n
CCN(C(=O)Cn1nc(Cc2ccncc2)c2ccccc2c1=O)c1cccc(C(F)(F)F)c1	n	n
COc1ccc(NC(=O)c2oc3ccccc3c2NC(=O)c2cc3ccccc3o2)cc1	u	n
CCc1ccc2ncc3c(-c4ccccc4)nn(-c4ccccc4)c3c2c1	n	n
SMILES	Cruzain inh noDet	Cruzain Triton
CC(=O)Nc1ccc(S(=O)(=O)NCc2ccc3c(c2)cc(C)n3C)cc1	n	n
COc1ccc(-c2nnc(C3CCN(C(=O)c4ccccc4F)CC3)o2)cc1	n	n
COc1cccc(CNC(=O)CSC2=Nc3ccccc3C3=NC(C)C(=O)N23)c1OC (configuration not stated)	n	n
CCOC(=O)c1c(NC(=O)CS(=O)(=O)c2ccc(C)cc2)sc2c1CCCCC2	4µM	n
Cc1cc(OC(C)C(=O)N2CCN(CCc3ccccn3)CC2)ccc1Cl (configuration not stated)	n	n
Cc1cc2oc(=O)cc(CSc3nnc(-c4cccs4)o3)c2cc1C(C)C	12.6µM	n
COc1ccc(C(=O)Nc2ccc(NC(=O)c3cccs3)cc2)cc1[N+](=O)[O-]	n	n
C=Cc1ccc(COc2ccc3oc(-c4ccccc4)c(C(=O)OCC)c3c2)cc1	31.6µM	n
O=C(NNC(=O)c1ccccc1Br)c1cccc(Cl)c1	n	n
N#Cc1cccc(NC(=O)N2CCC3(CC2)CCN(C(=O)c2cccc(F)c2)CC3)c1	n	n
Cc1ccc(Cn2c(SCc3ccc(C(=O)N4CCCCCC4)cc3)nc3ccncc32)cc1	n	n
Cc1sc(/C=C2\C(=O)ON=C2c2ccccc2)cc1Br	25µM	u
CCOc1ccc(NC(=O)c2cnn3c2NC(c2ccccc2)=CC3c2cccc(OC)c2OC)cc1 (configuration not stated)	n	n
Cc1ccc(C(=O)NCCc2sc(C)nc2C)cc1	u	25.1µM
COc1cccc(NC(=O)Cn2c(=O)n(-c3ccc(CC(=O)NCC4CCCO4)cc3)c(=O)c3ccccc32)c1 (configuration not stated)	u	n
COc1ccc(S(=O)(=O)n2nc(OC(=O)c3cccs3)cc2N)cc1	13µM	u
Cc1cc(C)c(NC(=O)C(=O)NCC(c2cccnc2)N2CCN(c3ccccc3F)CC2)c(C)c1 (configuration not stated)	n	n
COCCNc1oc(/C=C/c2ccc(F)cc2)nc1C#N	20µM	22.4µM
CC(C)(C)c1ccc(C(=O)OC/C(O)=C(\C#N)c2nc3ccccc3s2)cc1	25.1µM	n
CC(=O)OCCCNc1cc(SCc2ccco2)c2nonc2c1[N+](=O)[O-]	n	n
O=C(CN(Cc1ccco1)C(=O)Cn1nnc(-c2cccs2)n1)NCc1ccccc1	n	n
CC(=O)OC/C=C(C)/C=C/C=C(C)/C=C/C1=C(C)CCCC1(C)C	u	n
Cc1cc(C)cc(C(=N)c2ccccc2Cc2cccc3ccccc23)c1	n	n
C=Cc1ccc(CN2C(=O)N(c3cccc(Cl)c3)S(=O)(=O)c3ccccc32)cc1	u	n
Nc1ccc(Oc2ccc3nc(-c4ccccc4)c(-c4ccc([N+](=O)[O-])cc4)nc3c2)cc1	15.8µM	n
SMILES	Cruzain inh noDet	Cruzain Triton
COc1cc(C(CC(=O)NCc2ccccc2Cl)N2Cc3ccccc3C2=O)cc(OC)c1OC (configuration not stated)	16µM	u
O=C(N/N=C/c1ccccc1Cl)c1n[nH]c2c1CCCC2	25µM	n
Cc1cc2cc(CNC(=O)c3ccc4c(c3)OCO4)ccc2n1C	20µM	n
COc1ccc(-c2nnc(SCC(=O)Nc3cc(F)ccc3C)o2)cc1	n	n
O=C(NCCc1nc2ccccc2[nH]1)c1ccc(F)cc1	1.3µM	u
CCCCc1ccc(NS(=O)(=O)c2ccc(N3CCCCS3(=O)=O)cc2)cc1	u	n
CC1(C)CCC(C)(C)c2c1ccc(O)c2Cc1c(O)ccc2c1C(C)(C)CCC2(C)C	n	n
COc1ccc(C(=O)OC(C(=O)c2ccccc2)c2ccccc2)cc1 (configuration not stated)	n	n
CC[n+]1c(/C=C/C=C/N(C(C)=O)c2ccccc2)sc2ccccc21	20µM	n
COc1ccc(Nc2nc(-c3sc(N)nc3C)cs2)cc1	15.8µM	15.8µM
O=C(N1CCOCC1)C1(c2ccccc2)CCNCC1	n	n
NC(=S)N/N=C/c1ccccc1OCc1cccc(Cl)c1	u	n
Cc1cccc(CC2S/C(=N/c3ccccn3)NC2=O)c1 (configuration not stated)	n	n
O=c1c(-c2ccc(Cl)cc2)nc2cnc(N3CCNCC3)nc2n1Cc1cccs1	n	n
COc1ccc2c(c1)c(CC(=O)Nc1ccccc1OC)c(C)n2C(=O)c1ccc(Cl)cc1	16µM	n
CC1(C)C(=O)C=C[C@@]2(C)C1C=C[C@@]1(C)C2CC[C@@]2(C)C(c3ccoc3)OC(=O)C3OC312 (some centres not stated)	n	n
Cc1cccc(OCCCSc2nc(-c3ccc(C(C)(C)C)cc3)nc3cc(=O)[nH]n23)c1C	10µM	n
COc1ccc(CCNC(=O)c2c(C)oc3nc(C)nc(N4CCOCC4)c23)cc1OC	n	n
CC(C)Oc1ccccc1-c1nc(SCC(=O)c2ccc(F)cc2)n[nH]1	n	n
O=C(CSCc1ccccc1)N/N=C/c1ccccc1OCc1ccccc1	n	n
COCc1c(Br)c(C)nc(OCC(=O)N/N=C/c2cc(C)n(-c3ccc([N+](=O)[O-])cc3)c2C)c1C#N	31.6µM	n
O=c1c2ccccc2nc(CSc2ncnc3nc[nH]c23)n1-c1ccccc1	n	n

Compound activity: PubChem BioAssay, National Center for Advancing Translational Sciences (NCATS)
